IL-1B inflam inh – blocks inflammasome-driven IL-1 beta release; AID 743279; 360,000 compounds, 4.7% hits; THP-1 LPS/ATP IL-1B secretion, AlphaLISA, 16 h; stronger effect = lower value; activity change, % at 57.5 µM; in the data active = activity change below about -50%; inconclusive = mostly about -30% to -49%
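THP-1 cells pretreated 1 hr with compounds (up to 57.5 uM final), then stimulated with LPS (250 ng/mL final) plus ATP (1.25 mM final); secreted IL-1B measured by AlphaLISA after 16 hr, decreased signal indicating inhibition.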
TDP1 cell noCPT – qHTS for Inhibitors of human tyrosyl-DNA phosphodiesterase 1 (TDP1): qHTS in cells in absence of CPT; DT40 Tdp1-/- hTDP1 cells, no CPT, ATP luminescence, 48 h; Potency, µM (top dose mostly 46.2 µM), hits mostly inhibitors; 420,000 compounds, 15% hits; also: nearly all actives have a fitted effect of over 55% in size
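Compound effects on proliferation are scored in DT40 Tdp1-/-;hTDP1 cells in the absence of CPT. ATP levels (CellTiter-Glo luminescence) are recorded after a ≥48 hr, 37 °C incubation.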
D3 antag – blocks the human D3 dopamine receptor | AID 652054 | P35462 | 360,000 compounds, 2.5% hits | D3R cells, DiscoveRx beta-arrestin luminescence, antagonist mode; stronger effect = lower value | max response, negative = inhibition, %; in the data active = max response below about -50%; inconclusive = no clear call, values can overlap the other calls
Target sequence (P35462 whole entry, looked up): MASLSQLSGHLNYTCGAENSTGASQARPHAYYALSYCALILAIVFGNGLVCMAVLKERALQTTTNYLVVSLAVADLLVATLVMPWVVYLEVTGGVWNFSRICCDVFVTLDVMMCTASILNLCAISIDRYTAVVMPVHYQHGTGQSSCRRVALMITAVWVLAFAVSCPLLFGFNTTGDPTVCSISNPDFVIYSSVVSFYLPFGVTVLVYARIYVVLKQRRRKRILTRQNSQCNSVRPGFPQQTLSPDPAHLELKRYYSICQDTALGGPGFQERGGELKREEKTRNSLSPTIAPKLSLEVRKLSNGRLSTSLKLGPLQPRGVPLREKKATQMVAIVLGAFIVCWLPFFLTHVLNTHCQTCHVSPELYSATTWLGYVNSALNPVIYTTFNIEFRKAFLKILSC
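Cells plated overnight at 1500 cells/well, then exposed to library compounds with dopamine controls for 90 minutes at 37 degrees C. DiscoveRx reagent added for 30–60 minutes at room temperature; luminescence read, quantitative HTS format.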
ClpP mod – qHTS Assay for Activators of ClpP; purified B. subtilis ClpP, FRET peptide cleavage, 20 min; 340,000 compounds, 1.9% hits; ATP-dependent Clp protease proteolytic subunit (Bacillus subtilis (strain 168)), P80244; Potency, µM (top dose mostly 57.5 µM); active = well fitted falling curve with a large enough effect; inconclusive = small, poorly fitted or top-dose-only effect; inactive = no such curve, though single readings can be large or run the other way; also: the source files actives as falling curves though it sought activators and does not explain the sign; nearly all actives have a fitted effect of over 65% in size
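FRET quenching reversal measured ClpP activation: 10 microg/mL B. subtilis ClpP at pH 8 with the FRET-FV decapeptide, read at 430 nm after 320 nm excitation. The 20-min minus 0-min signal was scaled between DMSO/no-enzyme wells and ADEP (5.8 microM final).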
TDP1 cell CPT – DT40-hTDP1 cell growth loss with CPT; Potency, µM (highest dose often 46.2 µM), actives largely listed as inhibitors; chicken DT40 Tdp1-/-;hTDP1 cells + 20 nM CPT, ATP luminescence, 48 h; 420,000 compounds, 12% hits; also: nearly all actives have a fitted effect of over 55% in size
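Chicken DT40 Tdp1-/- cells complemented with human TDP1, 400 cells/well, exposed to compounds plus 20 nM camptothecin for at least 48 h at 37 C; viability read as ATP content by CellTiter-Glo luminescence.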
DRD3 agonist – agonists of human D3 dopamine receptor; 410,000 compounds, 0.58% hits; D3R DiscoveRx beta-arrestin cells, luminescence, 90 min; AID 652048; P35462; max activation, %; in the data active = max activation above about 30%
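Cells at 1500/well, incubated overnight, then treated with pinned compounds (dopamine as control) for 90 min at 37 degrees C. DiscoveRx reagent added for 30 - 60 minutes at room temperature; luminescence read.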
Hits are given with their value. In the library only some 21% were active in any assay of this set; here they are far more common. Unless noted, calls follow the shape of the dose curve; as a rule, active = well fitted inhibition curve with a large enough effect; inconclusive = small, poorly fitted or top-dose-only effect; inactive = flat fitted curve, though single readings scatter.

Results for CCOc1ccc2oc(C(=O)Nc3ccc(C)cn3)c(C)c2c1 ?
IL-1B inflam inh: inactive; TDP1 cell noCPT: 18.4µM; D3 antag: inactive; ClpP mod: inactive; TDP1 cell CPT: inconclusive; DRD3 agonist: inactive

How did COc1ccccc1N1CCN(CC(=O)c2ccc3ccn(C(C)=O)c3c2)CC1 do in these assays?
IL-1B inflam inh: inactive; TDP1 cell noCPT: inconclusive; D3 antag: inconclusive; ClpP mod: inconclusive; TDP1 cell CPT: 2.9µM; DRD3 agonist: inactive

Results for O=c1c(NCc2cccs2)nccn1-c1ccc(F)cc1 ?
TDP1 cell noCPT: inconclusive; ClpP mod: inactive; TDP1 cell CPT: inactive; DRD3 agonist: inactive

What do the screens show for `O=C(Cc1ccc(OCc2ccccc2)cc1)NCc1ccc2c(c1)OCO2`?
IL-1B inflam inh: inactive; TDP1 cell noCPT: 7.31µM; D3 antag: inactive; ClpP mod: inactive; TDP1 cell CPT: inconclusive; DRD3 agonist: inactive

Results for Cc1ccc(-c2ocnc2C(=O)N2CCOCC2)cc1 ?
IL-1B inflam inh: inactive; TDP1 cell noCPT: inactive; D3 antag: inactive; ClpP mod: inactive; TDP1 cell CPT: inactive; DRD3 agonist: inactive

Results for Oc1c(Cl)cc(Cl)cc1/C=N/c1nccs1 ?
IL-1B inflam inh: inactive; TDP1 cell noCPT: inconclusive; D3 antag: inactive; ClpP mod: inactive; TDP1 cell CPT: 26µM; DRD3 agonist: inactive

Results for O=C(/C=C/c1cccc([N+](=O)[O-])c1)n1cnc2ccccc21 ?
IL-1B inflam inh: -68; TDP1 cell noCPT: 2.6µM; D3 antag: -104; TDP1 cell CPT: 2.6µM; DRD3 agonist: inactive

How did O=C(Nc1c2c(nc3ccccc13)CCCC2)c1cccc([N+](=O)[O-])c1 do in these assays?
IL-1B inflam inh: inactive; TDP1 cell noCPT: inactive; D3 antag: inactive; ClpP mod: inactive; TDP1 cell CPT: inactive; DRD3 agonist: inactive

Results for COc1cccc(C(=O)N2CCC(n3nccc3NC(=O)CCOc3ccccc3)CC2)c1 ?
IL-1B inflam inh: inactive; TDP1 cell noCPT: inconclusive; D3 antag: inactive; ClpP mod: inactive; TDP1 cell CPT: inactive; DRD3 agonist: inactive

What do the screens show for `COc1cc(C(=O)NCCNc2nc3c(C)c(C)ccc3cc2C#N)cc(OC)c1OC`?
IL-1B inflam inh: inactive; TDP1 cell noCPT: inactive; D3 antag: inactive; ClpP mod: inactive; TDP1 cell CPT: inactive; DRD3 agonist: inactive

What do the screens show for `Cc1cccc(C)c1NC(=O)Nc1nc(C(N)c2ccccc2Cl)cs1` (stereo not drawn)?
IL-1B inflam inh: inactive; TDP1 cell noCPT: 16.4µM; D3 antag: inactive; ClpP mod: inactive; TDP1 cell CPT: inconclusive; DRD3 agonist: inactive

What do the screens show for `O=S(=O)(NCCC1=CCCCC1)c1ccc(F)cc1`?
IL-1B inflam inh: inactive; TDP1 cell noCPT: inactive; D3 antag: inactive; ClpP mod: inactive; TDP1 cell CPT: inactive; DRD3 agonist: inactive

What do the screens show for `Cc1nc(C(C)NC(=O)c2cc(COc3ccc(F)c(F)c3)on2)cs1` (stereo not drawn)?
IL-1B inflam inh: inactive; TDP1 cell noCPT: inconclusive; D3 antag: inactive; ClpP mod: inactive; TDP1 cell CPT: inconclusive; DRD3 agonist: inactive

How did N#Cc1ccc(CN2CC3(CCN(C(=O)c4cnccn4)CC3)C2)cc1 do in these assays?
TDP1 cell noCPT: inactive; TDP1 cell CPT: inactive

What do the screens show for `CC1S/C(=N/N=C2CCCCC2)NC1=O` (stereo not drawn)?
IL-1B inflam inh: inactive; TDP1 cell noCPT: 10µM; D3 antag: inactive; ClpP mod: inactive; TDP1 cell CPT: 2.9µM; DRD3 agonist: inactive

What do the screens show for `COc1cccc(N2CCN(S(=O)(=O)c3cccc4cccnc34)CC2)c1`?
IL-1B inflam inh: inactive; TDP1 cell noCPT: inconclusive; D3 antag: inactive; TDP1 cell CPT: inconclusive; DRD3 agonist: inactive
